{"source": "ChEMBL document CHEMBL3988442", "about": "“University of Dundee, Small-Polar-MMV Screening Library” (2021)", "note": "The whole screen tested about 48,000 compounds, of which about 13,000 (27%) showed an effect of 50% or more. This is one part of the list."}
{"tested_on": "Wolbachia pipientis", "assay": "Anti-Wolbachia Cell-Based Screen", "type": "functional", "design": "scale not given: in the data most compounds retested in dose-response had high values", "details": "5 µM", "units": {"Percent Effect": "%"}}
{"smiles": "Cc1cc(CN2CCN(C(c3ccccc3)c3ccccc3)CC2)no1", "Percent Effect": -4.667}
{"smiles": "C[C@H](O)CNc1cc(-c2ccccc2)ncn1", "Percent Effect": 111.5}
{"smiles": "Cc1cc(CNC(=O)c2ccno2)c(C)o1", "Percent Effect": 94.7}
{"smiles": "COC(=O)CC(c1ccccc1)c1oc(C)cc(=O)c1O", "note": "(centres undefined)", "Percent Effect": 9.59}
{"smiles": "CC(CCc1ccc(O)cc1)NC1CCN(C(=O)C(C)C)CC1", "note": "(centres undefined)", "Percent Effect": 2.314}
{"smiles": "Cn1cccc1C(O)CNS(=O)(=O)Cc1ccccc1", "note": "(centres undefined)", "Percent Effect": -5.113}
{"smiles": "CS(=O)(=O)c1snnc1C1CCN(Cc2cccc(O)c2)CC1", "Percent Effect": 145.1}
{"smiles": "O=C(Cn1cc(-c2ccccc2)ncc1=O)Nc1ccncc1", "Percent Effect": 8.409}
{"smiles": "CCC[C@@H](NC(N)=O)C(=O)N1Cc2ccccc2-c2ccccc2C1", "Percent Effect": -11.77}
{"smiles": "CS(=O)(=O)NC[C@@H]1OC[C@H]2CN(C(=O)c3ccccc3)CC[C@H]21", "Percent Effect": -5.092}
{"smiles": "COCc1ccc(C(=O)N2CCCN(Cc3cscn3)CC2)cc1", "Percent Effect": 110}
{"smiles": "CC(=O)c1cc(CN2C[C@@H](N(C)C)[C@H](C(C)C)C2)cs1", "Percent Effect": 13.8}
{"smiles": "c1ccc(CCc2noc(CN3CCC(N4CCSCC4)CC3)n2)cc1", "Percent Effect": -3.456}
{"smiles": "Cc1cc(S(=O)(=O)N2CC[C@@H](O)C2)c(Cl)cc1F", "Percent Effect": 1.456}
{"smiles": "CCc1nc(CN(C)Cc2ncc(-c3cccs3)o2)cs1", "Percent Effect": -9.321}
{"smiles": "CN1CCC(Cc2cncc(-c3ccccc3C(=O)O)n2)C1", "note": "(centres undefined)", "Percent Effect": 111.7}
{"smiles": "Cc1cc(C(=O)N2CCCC3(CN(C)C(=O)O3)C2)c2ccc(F)cc2n1", "note": "(centres undefined)", "Percent Effect": -8.064}
{"smiles": "CCn1c(CN(C)C)nnc1C1CCN(Cc2ccc(Cl)cc2)CC1", "Percent Effect": -12.39}
{"smiles": "CS(=O)(=O)NCC1CCCN(C(=O)Nc2ccccc2N2CCCC2)C1", "note": "(centres undefined)", "Percent Effect": 96.01}
{"smiles": "Cc1cc(-c2nn(C)c(Cl)c2CN2CCOCC2CC(N)=O)no1", "note": "(centres undefined)", "Percent Effect": -10.25}
{"smiles": "CC(C)C(c1cccnc1)N(C)C(=O)Cc1c(F)cccc1F", "note": "(centres undefined)", "Percent Effect": 1.062}
{"smiles": "c1cnn(CCNCc2csc(-c3ccsc3)n2)c1", "Percent Effect": 8.023}
{"smiles": "O=C(O)C(F)(F)F.O=C1CC2(CCCCN2C(=O)c2ccco2)CN1c1cccnc1", "note": "(centres undefined)", "Percent Effect": 3.429}
{"smiles": "CN(Cc1ccco1)C(=O)C1CSCN1C(=O)c1cccnc1", "note": "(centres undefined)", "Percent Effect": 0.06211}
